Shiga inhibitor: blocks Shiga toxin action in Vero cells; inhibition, % at 38.7 µM; 290,000 tested, 9.2% active; Vero cells, Shiga toxin protein synthesis inhibition reporter; in the data active = inhibition mostly above about 28%, no sharp cut-off; inactive = mostly below about 43%; also: 0% is about no effect
Pf growth 48h: P. falciparum growth inhibition at 48 hours (one generation) | P. falciparum luciferase growth in erythrocytes, 48 h | Potency, µM (doses to about 28.7 µM), inactives show at the top dose activity change, negative = inhibition, usual class: inhibitors | 310,000 tested, 5.9% active | AID 504832; also: potency is read from the fitted curve at half-maximal effect; % is scaled to controls: 0 for no effect and ±100 for the full control effect
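Cell-based growth assay: transgenic P. falciparum expressing firefly luciferase, cultured in red cells within RPMI 1640 containing 0.5% w/v Albumax, 24 mM bicarbonate and gentamycin. A drop in luciferase activity indicates inhibition.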
CHX counter: counter-screen for Shiga toxin inhibitors: cycloheximide protein synthesis inhibition; max response, %; 300,000 tested, 12% active; cell reporter, cycloheximide protein synthesis inhibition counterscreen; AID 2314; in the data active = max response mostly above about 13%, no sharp cut-off; inactive = mostly below about 14%; also: read at 38.3 µM for the half of the compounds with a filed dose; 0% is about no effect
NS1 function inh: inhibitors of influenza NS1 protein function. Potency, µM (top dose mostly 46.1 µM), without a hit: at the top dose activity, positive = more growth. 270,000 tested, 0.4% active. AID 2326; calls by dose curve; also: potency is read from the fitted curve at half-maximal effect; actives are rising curves; nearly all actives have a fitted effect of over 50% in size
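Compounds were scored for reversing the slow growth caused by influenza A NS1 in S. cerevisiae, measured by optical density at 600 nm. Assay medium contained 2% galactose at pH 6.0; NS1-free yeast of the same strain were the positive control.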
Pf growth 96h: P. falciparum growth inhibition at 96 hour, primary screen for plastid delayed-death inhibitors. P. falciparum luciferase reporter growth, 96 h. Potency, µM (series often up to 28.7 µM), without a hit: at the highest dose activity change, negative = inhibition, actives largely listed as inhibitors. 320,000 tested, 6.9% active; also: potency is read from the fitted curve at half-maximal effect; % is scaled to controls: 0 for no effect and ±100 for the full control effect
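Plates of compound plus infected erythrocytes (2% hematocrit, 0.05% parasitemia final) incubate 96 hours, 37 C, 5% CO2. Detection reagent added; reduced luminescence from the parasites' luciferase reporter flags inhibition.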
An asterisk follows results filed as active; ? = inconclusive; / = no result shown; [ ] = dose if it differs, or a comment. Only some compounds are listed: those with a hit (about 21% of all), similar ones and a draw of the others. Unless noted, calls follow the shape of the dose curve; as a rule, active = well fitted inhibition curve with a large enough effect; inconclusive = small, poorly fitted or top-dose-only effect, or another doubt; inactive = no such curve, though single readings can be large or run the other way.

SMILES	Shiga inhibitor	Pf growth 48h	CHX counter	NS1 function inh	Pf growth 96h
CCOc1ccc(C(=O)NCC(=O)N2CCCC2)cc1	50*	11%	18	17%	49%
COc1ccc(S(=O)(=O)N2CCCCC2)cc1NC(=O)CN(C)C1CCCCC1	-11	?	1	/	?
Cc1ccc2nc3n(c(=O)c2c1)CCCCC3	53*	44%	31*	6%	69%
Fc1cccc(NC(=S)NCCCN2CCOCC2)c1	-23	6%	2	6%	131%
Cc1cc(C)n2cc(CSc3nc4cc(Cl)ccc4o3)nc2n1	-24	20%	-4	-42%	/
CCOc1ccc(NC(=S)N2CCC(NC(=O)c3ccco3)CC2)cc1	-5	1%	-1	8%	-3%
c1cncc(-c2nc(NCc3cccs3)c3ccccc3n2)c1	-12	?	-1	/	13µM*
COc1cccc(C(C(=O)NC(C)(C)C)N(C(=O)CCC(=O)Nc2cc(C)on2)C(C)C)c1OC (centres undefined)	-4	12µM*	-1	-7%	?
O=C(N/N=C/c1ccc(OC(=O)c2ccccc2Cl)cc1)c1ccccn1	51*	94%	49*	-4%	?
O=C(CSc1nnc(Cc2ccccc2)o1)c1ccc2c(c1)OCO2	/	-24%	/	/	8%
CNc1ccc(C(=O)Oc2cc(O/N=[N+](\[O-])N(C)C)c([N+](=O)[O-])cc2[N+](=O)[O-])cc1	73*	/	40*	/	/
COc1ccc(C(=O)Oc2cccc(Nc3ncnc4ccccc34)c2)cc1OC	3	12%	8	-15%	2.3µM*
COc1ccc(CN2CCN(CCSc3ccc(C)cc3)CC2)c(OC)c1OC	-3	1%	-1	8%	13%
CCOc1ccc(CN(C)C(=O)c2cc(S(=O)(=O)N3CCCC3)ccc2C)cc1	/	12µM*	/	/	?
CCc1ccc(OCC(=O)Nc2ccc(CN3CCCCC3)cc2)cc1	-4	?	-2	-8%	?
CCn1c(Sc2nc(C)nc3scc(-c4cccs4)c23)n[nH]c1=O	-5	?	-4	-215%	7.4µM*
O=C(COc1cc2oc(=O)c3c(c2cc1Cl)CCC3)NCCCN1CCCC1=O	-2	?	-2	-9%	13µM*
O=C(COc1ccc(-c2ccccc2)cc1)N1CCCC1	21	?	0	-6%	31%
Cc1cc(/C=N/Nc2nc(N)ncc2[N+](=O)[O-])c(C)n1-c1ccccc1F	19	57%	4	4%	247%
COc1ccccc1NC(=O)COC(=O)CCn1c(C)csc1=O	/	-14%	/	/	8%
O=C(O)c1ccc(NC(=O)c2ccc(COc3ccccc3)o2)cc1	55	13%	17	3%	52%
COc1ccc(Nc2nc(Cl)nc(Nc3ccc(OC)cc3OC)n2)c(OC)c1	-2	-8%	-4	12%	18%
CN(C(=S)NC(=O)c1ccc(F)cc1)C1CCCCC1	29	?	19*	-11%	?
O=C(NCCc1c[nH]c2ccccc12)c1cnccn1	38*	78%	23	/	96%
CC(Sc1nnnn1-c1ccc(O)cc1)c1nc2ccccc2c(=O)[nH]1 (centres undefined)	-8	-7%	1	-3%	3%
SMILES	Shiga inhibitor	Pf growth 48h	CHX counter	NS1 function inh	Pf growth 96h
O=c1[nH]c(C2CCN(S(=O)(=O)c3cccc(C(F)(F)F)c3)CC2)nc2c1nnn2Cc1cccc(F)c1	-9	7.4µM*	1	22%	?
COc1cc(OC)cc(C(=O)NCC2CCCN(Cc3cccc(C(C)=O)c3)C2)c1 (centres undefined)	-4	?	1	-5%	8.3µM*
COc1ccccc1/C=C/C(=O)NCC(=O)N/N=C/c1ccc(C(=O)O)cc1	-6	21%	-2	3%	3%
COc1ccc(Nc2nc(-c3ccccc3)c3ccccc3n2)cc1	13	6%	-5	-12%	-90%
CC(C)c1ccc(NC(=O)c2ccc(NS(C)(=O)=O)cc2)cc1	17	9%	12	-3%	?
CC(=O)Nc1ccc(S(=O)(=O)Oc2ccc(/C=C3\SC(N)=NC3=O)cc2)cc1	2	?	-2	/	-2%
COc1ccccc1-c1nnc2sc(C3CCCCC3)nn12	49	10µM*	-3	-14%	20%
Cn1ncc(Cl)c1C(=O)Nc1sc2c(c1C(N)=O)CCC2	-2	36%	0	-6%	-1%
COc1cccc(CNc2ccc(F)c([N+](=O)[O-])c2)c1O	47*	9%	30*	/	20%
CCOC(=O)c1ccc(NC(=S)NCc2ccccc2)cc1	21	35%	12*	-13%	-18%
O=c1ccn(CCc2c[nH]c3ccccc23)c2c1CCCC2	30	34%	10	/	44%
O=C(CSc1nc2ccccc2c(=O)n1-c1ccc(Cl)cc1)N/N=C/C=C/c1ccccc1[N+](=O)[O-]	-8	?	-3	?	9.3µM*
COC(=O)CSc1nc2c(cnn2-c2ccc(F)cc2)c(=O)[nH]1	-4	30%	1	-1%	51%
Cc1cc(Oc2ncccc2[N+](=O)[O-])c2cc(Cl)ccc2n1	8	-18%	-2	2%	?
CC(C)c1ccc(N=C2N=C(N)c3ccccc32)cc1	118*	33%	80*	-7%	140%
S=C(/N=c1/sccn1Cc1ccccc1)NC1CC1	29	?	0	-37%	12µM*
COc1cc(C2OC(=O)c3c2ccc(OC)c3OC)ccc1O (centres undefined)	/	7.4µM*	/	/	-21%
O=C(COC(=O)c1ccccn1)NCCCc1ccccc1	-5	40%	16	-2%	0%
COCCNc1nnc(SCC(=O)NC(=O)c2ccccc2)s1	/	0%	/	/	17%
CSc1ccc(/C=N/NC(=O)c2ccccc2Cl)cc1	91*	-18%	32*	-8%	-65%[5.75 µM]
